Gal4-VP16 FLuc: VP16 counterscreen qHTS for inhibitors of ROR gamma transcriptional activity. Drosophila S2 Gal4-VP16 UAS-luciferase, luminescence, 20 h. AID 2546, 2010. actives 3.5% (n = 310,000). Potency, µM (series often up to 53.6 µM), for the others: top-dose activity, negative = inhibition, hits mostly inhibitors;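 note: Gal4-VP16 expression switched on by copper sulfate through the metallothionein promoter; % is set by controls: 0 for no effect and ±100 for the full control effect; nearly all actives have a fitted effect of over 50% in size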
RORg inh: qHTS for inhibitors of ROR gamma transcriptional activity. Nuclear receptor ROR-gamma (Mus musculus), P51450. Drosophila S2 Gal4-RORgamma UAS-luciferase reporter, 20 h. Potency, µM (titrated, usually from 53.6 µM), for the others: at the top dose activity change, negative = inhibition, most hits filed as inhibitors. actives 5.4% (n = 310,000). AID 2551, 2010; note: % is set by controls: 0 for no effect and ±100 for the full control effect; nearly all actives have a fitted effect of over 60% in size
Target sequence (P51450 whole entry, looked up, the tested form may be a part): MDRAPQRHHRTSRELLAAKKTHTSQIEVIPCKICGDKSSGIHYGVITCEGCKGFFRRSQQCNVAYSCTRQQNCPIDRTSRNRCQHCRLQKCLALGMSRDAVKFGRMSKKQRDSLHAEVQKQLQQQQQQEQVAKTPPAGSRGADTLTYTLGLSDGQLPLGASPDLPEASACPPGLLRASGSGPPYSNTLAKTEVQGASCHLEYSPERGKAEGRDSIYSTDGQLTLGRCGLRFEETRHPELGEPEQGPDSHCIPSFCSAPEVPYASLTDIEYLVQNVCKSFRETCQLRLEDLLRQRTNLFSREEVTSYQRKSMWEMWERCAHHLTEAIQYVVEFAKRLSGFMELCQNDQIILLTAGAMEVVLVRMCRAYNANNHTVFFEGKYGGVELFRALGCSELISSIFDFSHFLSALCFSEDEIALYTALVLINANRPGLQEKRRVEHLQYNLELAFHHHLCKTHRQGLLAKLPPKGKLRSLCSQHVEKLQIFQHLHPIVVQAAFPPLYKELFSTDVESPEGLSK
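Luminescence from a UAS-regulated Photinus luciferase reporter in stably transfected Drosophila Schneider cells is measured; decreased signal marks ROR gamma inhibition. Fusion expression is induced by 700 uM copper sulfate for 20 hr.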
ATXN2 expr inh: Primary qHTS for Inhibitors of ATXN expression; HEK-293 ATXN2-luciferase reporter, luminescence, 24 h; AID 1745845, 2022; Potency, µM (doses to about 57 µM), without a hit: top-dose activity change, negative = inhibition, hits mostly inhibitors; actives 0.72% (n = 360,000); note: % is set by controls: 0 for no effect and ±100 for the full control effect; nearly all actives have a fitted effect of over 55% in size
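ATXN2-luciferase reporter cells (luciferase flanked by upstream and downstream ATXN2 gene portions) were treated 24 h at 37 °C with compounds at up to 57 uM. SteadyGlo luminescence gave expression; GF-AFC fluorescence gave viability.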
TGFb inhibitor: qHTS for Inhibitors of TGF-b; HepG2 CAGA-GFP TGF-b/SMAD3 reporter, GFP fluorescence, 18 h; TGF-beta stimulated, 500 pg/mL final; Potency, µM (titrated, usually from 46.1 µM), inactives show at the top dose activity, negative = inhibition, hits mostly inhibitors; actives 1.2% (n = 410,000); note: % is set by controls: 0 for no effect and ±100 for the full control effect; nearly all actives have a fitted effect of over 65% in size
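First, reporter cells (HEPG2 CAGA-GFP) rested 2 h at 37 degrees C. Next, compounds were pinned in and TGF-beta added to 500 pg/mL final. After 18 h, GFP was imaged per cell and summed per well.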
ATXN viability: Viability Counterscreen for Primary qHTS for Inhibitors of ATXN expression; S2 cells (HEK-293 line with an ATXN2-luciferase reporter) viability, CellTiter-Fluor protease fluorescence, 24 h; Potency, µM (titrated, usually from 56.7 µM), actives largely listed as cytotoxic; actives 0.49% (n = 400,000); note: nearly all actives have a fitted effect of over 40% in size
HepG2 tox-1: qHTS for Inhibitors of TGF-b: Cytotox Counterscreen; HepG2 CAGA-GFP viability, ATP luminescence, 18 h; Potency, µM (doses to about 46.1 µM), for inactives: at the highest dose activity change, negative = cytotoxicity, usual class: cytotoxic; actives 0.76% (n = 410,000); AID 588856, 2011
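HepG2 CAGA-GFP cells (1000/well, DMEM with 1% FBS) received compound, then TGF-beta at 500 pg/mL final, and were incubated 18 hours at 37 degrees C. Viability was read by CellTiter-Glo luminescence. Media-only wells were set as complete cell-killing and DMSO as no toxicity.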
TGFb confirm: qHTS for Inhibitors of TGF-b: Confirmation of Cherry Picks; HepG2 CAGA-GFP TGF-b reporter, GFP fluorescence, 18 h; cells stimulated with TGF-beta, 500 pg/mL; Potency, µM (top dose mostly 46.1 µM), for the others: at the top dose activity, negative = inhibition, most hits filed as inhibitors; shares compounds with TGFb inhibitor; actives 63% (n = 1,600); note: % is set by controls: 0 for no effect and ±100 for the full control effect; nearly all actives have a fitted effect of over 65% in size
HepG2 tox-2: qHTS for Inhibitors of TGF-b: Cytotox Counterscreen for Cherry Picks; actives 27% (n = 1,600); Potency, µM (series often up to 46.1 µM), inactives show at the highest dose activity, negative = cytotoxicity, actives largely listed as inhibitors; shares compounds with TGFb inhibitor; HepG2 CAGA-GFP viability, ATP luminescence, 18 h; cells stimulated with TGF-beta, 500 pg/mL; note: % is set by controls: 0 for no effect and ±100 for the full control effect; nearly all actives have a fitted effect of over 70% in size
CCL64 TGFb inh: qHTS for Inhibitors of TGF-b: CCL64 Cells Orthogonal Assay for Cherry Picks; shares compounds with TGFb inhibitor; CCL64 CAGA-GFP reporter, TGF-b stimulated, GFP fluorescence, 18 h; Potency, µM (top dose mostly 46.1 µM), inactives show at the highest dose activity, negative = inhibition, usual class: inhibitors; actives 41% (n = 1,600); note: nearly all actives have a fitted effect of over 65% in size
TGFb COP inh: qHTS for Inhibitors of TGF-b: Hit Validation in HepG2 Cells using COP promoter; shares compounds with TGFb inhibitor; HepG2 COP-GFP TGF-b reporter, GFP fluorescence, 18 h; cells stimulated by added recombinant TGF-beta; Potency, µM (highest dose often 46.1 µM), for the others: at the highest dose activity, negative = inhibition, hits mostly inhibitors; actives 3% (n = 1,600); note: nearly all actives have a fitted effect of over 70% in size
* = called active by the depositor; [ ] = another dose, or the depositor's remark. Sampled rows, rich in hits. Any-hit rate of the full collection: about 6.3%. Calls come from the whole dose curve; as a rule, active = well fitted curve in the direction sought with a large enough effect; inconclusive = small, poorly fitted or top-dose-only effect, or another doubt; inactive = no such curve, though single readings can be large; an effect the other way counts as inactive or inconclusive. Potency is the fitted concentration of half-maximal effect.

What do the screens show for `Cc1ccc(N2C(=O)CC(Sc3ccccc3C(=O)O)C2=O)cc1` (configuration not stated)?
Gal4-VP16 FLuc: inconclusive; RORg inh: -16%[10 µM]; ATXN2 expr inh: -18%; TGFb inhibitor: -14%; ATXN viability: inactive; HepG2 tox-1: -5%

What do the screens show for `CCS(=O)(=O)c1ncc(Cl)c(C(=O)Nc2ccc(S(=O)(=O)N3CCCC(C)C3)cc2)n1` (configuration not stated)?
Gal4-VP16 FLuc: 3.5µM*; RORg inh: inconclusive; ATXN2 expr inh: 8.9µM*; TGFb inhibitor: 4.5µM*; ATXN viability: 8.9µM*; HepG2 tox-1: 4.5µM*; TGFb confirm: 4.1µM*; HepG2 tox-2: 5.2µM*; CCL64 TGFb inh: 2.6µM*; TGFb COP inh: 7.3µM*

How did O=C(CSc1n[nH]c(-c2ccncc2)n1)Nc1ccccn1 do in these assays?
Gal4-VP16 FLuc: 7%; RORg inh: 7%; ATXN2 expr inh: -13%; TGFb inhibitor: 11µM*; ATXN viability: inactive; HepG2 tox-1: 0%; TGFb confirm: 16µM*; HepG2 tox-2: -1%; CCL64 TGFb inh: inconclusive; TGFb COP inh: -15%

What do the screens show for `COc1ccc(Nc2cc(C)nc3ccc(OC)cc23)cc1`?
Gal4-VP16 FLuc: -2%; RORg inh: -21%; ATXN2 expr inh: inconclusive; TGFb inhibitor: -29%; ATXN viability: inactive; HepG2 tox-1: -28%

Results for O=c1cc(CN2CCN(c3ccc(Cl)c(Cl)c3)CC2)c2ccccc2o1 ?
ATXN2 expr inh: -10%; TGFb inhibitor: -20%; ATXN viability: inactive; HepG2 tox-1: -23%

What do the screens show for `COc1ccc(Cl)cc1NC(=O)CSc1nnc(Cc2ccc(C)cc2)c(=O)[nH]1`?
ATXN2 expr inh: 5%; TGFb inhibitor: 8.9µM*; ATXN viability: inactive; HepG2 tox-1: -16%; TGFb confirm: 21µM*; HepG2 tox-2: inconclusive; CCL64 TGFb inh: -30%; TGFb COP inh: 35%
